Out of some 69,000 compounds screened, about 8,600 (12%) showed an effect of 50% or more. Shown is part of a subset that was picked to be rich in strong results.
test system: Plasmodium berghei; experiment: Screen against P. berghei liver stage (PbLuc), transformed with Luciferase, at 10uM; assay type: functional, HepG2; details: tested at 10 uM

How did the INHIBITION turn out when `O=C(c1ccco1)N1C[C@H]2CCCN(CC3CC3)[C@H]2C1` was run?
The INHIBITION was 25.5%.

Which INHIBITION does the source give for `CCOCC1CN(C(=O)c2ccncn2)Cc2cnn(CC)c21` (stereo not drawn) here?
Its INHIBITION is 35.7%.

Which INHIBITION does the source give for `N#Cc1cccc(CNCCC(=O)N2CCc3sccc3C2)c1` here?
The INHIBITION was 68.3%.

With `CC(Nc1nc(-c2ccncc2)nc2c1CCNC2)c1ccccc1` (stereo not drawn) as the compound, how does the INHIBITION read?
Its INHIBITION is 46.3%.

Which INHIBITION does the source give for `COc1ccc(CNC(=O)N2CCc3sccc3C2)cc1O` here?
The INHIBITION was -45%.

Which INHIBITION does the source give for `O=C(CCO)N1C[C@@H]2CC[C@H]1CN(C1Cc3ccccc3C1)C2` here?
Its INHIBITION is -43.5%.

Which INHIBITION does the source give for `c1ccc(OCCSC2=NCCN2)cc1` here?
The INHIBITION was 35%.

How did the INHIBITION turn out when `Cc1nn(CC(C)C)c(N(C)C)c1CNCCS(C)(=O)=O` was run?
The INHIBITION was 26.4%.

Which INHIBITION does the source give for `O=C(NC1CCCc2nc(N3CCCCC3)ncc21)C1CCCC1` (stereo not drawn) here?
Its INHIBITION is 40%.

With `CCc1nnc2n1CCN(C(=O)c1cc3ccccc3[nH]1)C2` as the compound, how does the INHIBITION read?
Its INHIBITION is 18.2%.

With `CN(CC(=O)Nc1nc2c(s1)CCC2)C(=O)c1cccs1` as the compound, how does the INHIBITION read?
Its INHIBITION is -8.51%.

Which INHIBITION does the source give for `Cc1c(I)cccc1C(=O)NCc1nnc[nH]1` here?
The INHIBITION was 51.5%.

Which INHIBITION does the source give for `O=C(N1CCCC1)N1C[C@@H]2CN(Cc3ccoc3)CCO[C@@H]2C1` here?
The INHIBITION was 80%.

How did the INHIBITION turn out when `Cc1ncnc2c1CCN(CC1CCOC1)CC2` (stereo not drawn) was run?
The INHIBITION was 18.3%.

Which INHIBITION does the source give for `CNC(=O)c1cnc2n1CCN(Cc1cccnc1)C2` here?
The INHIBITION was 49.1%.

For `COc1ncc(C2(O)CCN(Cc3ccccc3O)CC2)c(OC)n1`, which INHIBITION is on record?
Its INHIBITION is 65.5%.

`Cc1cc(C(=O)N2CCn3cc(CN4CCN(C)CC4)nc3C2)no1` was tested. Which INHIBITION did it give?
The INHIBITION was 32.2%.

Which INHIBITION does the source give for `O=C1CC[C@H]2CN(Cc3cccnc3)CC[C@H]2N1CCc1c[nH]cn1` here?
The INHIBITION was 23.9%.

Which INHIBITION does the source give for `CN(C)CC1CSCCCN1C(=O)c1cccc(C(F)(F)F)c1` (stereo not drawn) here?
The INHIBITION was 4.35%.

For `CCOCC1CN(C(=O)c2ccncc2)Cc2nn(C)cc21` (stereo not drawn), which INHIBITION is on record?
Its INHIBITION is -46.9%.

With `O=C(C1CCC1)N1CCCC(c2cccc(-n3ccnc3)n2)C1` (stereo not drawn) as the compound, how does the INHIBITION read?
The INHIBITION was 29.3%.

`CCOCCNS(=O)(=O)c1cc(C)c2nc(O)cc(C)c2c1` was tested. Which INHIBITION did it give?
The INHIBITION was 16.3%.

With `CC(NC(=O)NCCCN(C)S(C)(=O)=O)c1ccc(Cl)cc1` (stereo not drawn) as the compound, how does the INHIBITION read?
Its INHIBITION is 62.6%.

How did the INHIBITION turn out when `O=C1CNc2ncnc(Nc3cnn(Cc4cccc(F)c4)c3)c2N1` was run?
The INHIBITION was -6.47%.

For `CC(C)N(C)Cc1n[nH]c2c1CCN(C(=O)c1ccc[nH]1)C2`, which INHIBITION is on record?
The INHIBITION was 2.79%.

How did the INHIBITION turn out when `Cc1c(S(=O)(=O)N2CCOCC2)cc2c(C)cc(=O)n3c2c1CCC3` was run?
Its INHIBITION is 2.45%.

With `COc1ccc(NC(=O)c2cnc(C3CCN(C(C)=O)C3)nc2C)cc1` (stereo not drawn) as the compound, how does the INHIBITION read?
The INHIBITION was 25.55%.

`CCCc1nnc(NCCc2noc(C3CC3)n2)o1` was tested. Which INHIBITION did it give?
Its INHIBITION is 16.5%.

`CCCN(CCC)CCNc1c(-c2ccccc2)c(=O)c1=O` was tested. Which INHIBITION did it give?
Its INHIBITION is 49.5%.

`COCC(NC1CSCCSC1)c1ccnn1C` (stereo not drawn) was tested. Which INHIBITION did it give?
Its INHIBITION is 31.2%.

`CC(Cn1ccnc1)NC(=O)C1(c2ccccc2)CC1` (stereo not drawn) was tested. Which INHIBITION did it give?
The INHIBITION was 46.2%.

Which INHIBITION does the source give for `COc1cccc(Cn2c(=O)n(C)c(=O)c3sccc32)c1` here?
Its INHIBITION is 50.5%.

With `COc1ccccc1OCCc1nnc(NC(=O)C2CC23CCC3)s1` (stereo not drawn) as the compound, how does the INHIBITION read?
Its INHIBITION is 31.97%.

How did the INHIBITION turn out when `CNS(=O)(=O)c1ccc(CNC(=O)c2c(C)oc(C)c2C)cc1` was run?
Its INHIBITION is -6.14%.

With `Cc1cccc(C(=O)N2CC(Cc3nccc4ccn(C)c34)C2)n1` as the compound, how does the INHIBITION read?
Its INHIBITION is -23.8%.

Which INHIBITION does the source give for `CCN(CC)C(=O)CSc1nc2cc(C)nc-2c(O)n1CC` here?
Its INHIBITION is 42.4%.

`CN1CC(c2ccccc2)CC12CCN(C(=O)c1ccncc1)CC2` (stereo not drawn) was tested. Which INHIBITION did it give?
The INHIBITION was 7.6%.

For `O=C(CC1=CCCCC1)Nc1ncn(CC(=O)N2CCCCCC2)n1`, which INHIBITION is on record?
Its INHIBITION is -18.4%.

`CCc1nc(CNc2nc3c(s2)c(C)nn3C)cs1` was tested. Which INHIBITION did it give?
The INHIBITION was 63.1%.

How did the INHIBITION turn out when `O=C(N1CCC(Oc2ccncc2)C1)C1(c2ccc(F)cc2)CC1` (stereo not drawn) was run?
The INHIBITION was 52%.

For `c1cn(-c2cnc(C3CCNCC3)cn2)cn1`, which INHIBITION is on record?
Its INHIBITION is 26.8%.

With `COc1cccc(OC2CN(C(=O)Cn3nc4ccccc4n3)C2)c1` as the compound, how does the INHIBITION read?
The INHIBITION was 28.7%.

How did the INHIBITION turn out when `Cn1ccnc1CN1CCOC(Cc2ccccc2)C1` (stereo not drawn) was run?
Its INHIBITION is 0.696%.

`CN(Cc1cc2c(cc1OC(F)F)OCO2)Cc1nccn1C` was tested. Which INHIBITION did it give?
Its INHIBITION is 43.6%.

For `Cc1cnn(CC2CCCN2Cc2nc3ccccc3c(=O)[nH]2)c1` (stereo not drawn), which INHIBITION is on record?
Its INHIBITION is 26.4%.

`COC(=O)CCC(=O)N1CCC2(CN(Cc3cccc(Cl)c3)C2)C1` was tested. Which INHIBITION did it give?
The INHIBITION was 57.9%.

How did the INHIBITION turn out when `CCN1CCC2(CN(C(=O)N(C)C)CC23CCNCC3)C1=O` (stereo not drawn) was run?
Its INHIBITION is -3.58%.

How did the INHIBITION turn out when `Cc1c(C(=O)O)sc2nc(Cc3ccccc3)nc(N)c12` was run?
Its INHIBITION is -2.27%.

How did the INHIBITION turn out when `CCc1nc(N2CCCN(c3ncccn3)CC2)c2cnn(C)c2n1` was run?
Its INHIBITION is 33.3%.

`CCn1cnnc1C1CCN(C(=O)COc2ccc(Cl)cc2)CC1` was tested. Which INHIBITION did it give?
The INHIBITION was -37.7%.

`CC(=O)NC1CCN(c2nc(N(C)C)nc3c2CCN(C(C)=O)C3)CC1` was tested. Which INHIBITION did it give?
The INHIBITION was 58.9%.

Which INHIBITION does the source give for `CCOCCCNC(=O)NCc1c(C)nn(C)c1C` here?
The INHIBITION was 52.5%.

`Cc1cc(C(=O)N2CCc3nc(C4CCCN4)ncc3C2)cs1` (stereo not drawn) was tested. Which INHIBITION did it give?
The INHIBITION was -16.5%.

From ChEMBL document CHEMBL4513216, “Probing the Open Global Health Chemical Diversity Library for Multistage-Active Starting Points for Next-Generation Antimalarials” (ACS Infect Dis, 2020)
